# Measurements taken from PubChem BioAssay.
# The source made the active and inactive calls.
# Assays:
# Albumin (Bos taurus) = Albumin (Bos taurus) (UniProt P02769); test: compounds binding labelled BSA control protein – biochemical, small-molecule microarray, Alexa647 label, 635/667 nm fluorescence, artefact control for SMM control protein annotation, profiling panel (AID 1118); conditions: BSA-A647 binding, fluorescence 635 nm, higher = more signal;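 further: score merges 667 nm emission intensity and signal-to-noise per printed compound spot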
# Sequence of Albumin (Bos taurus) (P02769 whole entry, looked up): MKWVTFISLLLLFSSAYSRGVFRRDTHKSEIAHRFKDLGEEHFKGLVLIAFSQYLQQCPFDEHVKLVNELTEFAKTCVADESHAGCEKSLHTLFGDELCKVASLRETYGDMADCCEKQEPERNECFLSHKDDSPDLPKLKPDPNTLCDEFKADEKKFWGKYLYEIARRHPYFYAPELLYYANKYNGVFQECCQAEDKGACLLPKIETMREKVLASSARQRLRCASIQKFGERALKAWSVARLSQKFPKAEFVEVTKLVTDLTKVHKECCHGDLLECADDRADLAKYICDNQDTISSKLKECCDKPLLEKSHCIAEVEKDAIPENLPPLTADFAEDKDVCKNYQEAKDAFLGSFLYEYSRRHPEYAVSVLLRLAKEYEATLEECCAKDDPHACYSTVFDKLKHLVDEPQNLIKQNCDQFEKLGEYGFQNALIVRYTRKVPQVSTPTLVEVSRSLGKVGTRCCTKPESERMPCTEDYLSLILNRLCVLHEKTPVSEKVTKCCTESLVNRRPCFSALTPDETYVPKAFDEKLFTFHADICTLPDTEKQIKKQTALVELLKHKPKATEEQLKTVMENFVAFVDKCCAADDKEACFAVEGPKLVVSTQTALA
# [1] = probe aXIP binding to arrayed compounds – biochemical, NeuroSMM set, 635/667 nm fluorescence, primary screen (AID 1119); conditions: small-molecule microarray, higher = more signal, called active from +8 up or from −8 down;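 further: probe is the protein aXip251-270 applied at 1 µg/mL to compound-printed slides; binding of probe to printed compounds measured as 667 nm fluorescence plus signal to noise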
# [2] = probe aNOTCH3 binding on compound microarray – biochemical, small-molecule microarray, 635/667 nm fluorescence, primary screen (AID 1120); conditions: higher = more signal;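 further: probe is a biotin-tagged antibody raised against NOTCH3 rather than NOTCH3 protein; score merges spot fluorescence near 667 nm with spot signal to noise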
# [3] = probe aNOTCH2 binding on compound microarray – biochemical, small-molecule microarray, 635/667 nm fluorescence, primary screen (AID 1121); conditions: higher = more signal;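 further: score merges feature fluorescence read at 667 nm with its signal to noise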
# [4] = biological target: Carbonic anhydrase 2 (Homo sapiens) (UniProt P00918); test: compounds binding carbonic anhydrase 2 – biochemical, small-molecule microarray, Alexa647-labelled CAII, profiling panel (AID 1122); conditions: CAII-A647 binding fluorescence, higher = more signal
# [5] = COS7 lysate on small-molecule microarray, probe aHis, 635 nm (AID 1123); conditions: COS7 cell lysate, fluorescence, higher = more signal;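 further: z-score combines 667nm fluorescence intensity with signal-to-noise per printed compound spot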
# [6] = probe aLAP1 signal on lysate-treated microarray – cell lysate, small-molecule microarray, COS7 lysate, primary screen (AID 1124); conditions: probe aLAP1, fluorescence, higher = more signal;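 further: lysate comes from COS7 cells expressing LAP1 and is applied at 0.3 µg/mL; score merges spot fluorescence near 667 nm with signal-to-noise over triplicate slides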
# Sam68 (KHDRBS1) = test: compounds binding KHDRBS1 protein – biochemical, small-molecule microarray, 635 nm fluorescence, primary screen (AID 1125); conditions: higher = more signal;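 further: score merges 667 nm channel intensity with signal to noise over triplicate slides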
# [7] = system: Chordin-like protein 2 (CHRDL2); test: compounds binding chordin-like 2 – biochemical, small-molecule microarray, 635 nm fluorescence, primary screen (AID 1126); conditions: fluorescence 635 nm, higher = more signal;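 further: printed compound slides probed with Chrdl2 protein at 4 µg/mL for 1 h at 4 C; score merges 667 nm emission intensity with signal to noise over three replicate slides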
# [8] = biological target: Concanavalin-A (Canavalia ensiformis) (UniProt P02866); test: compounds binding concanavalin A lectin – biochemical, small-molecule microarray, Alexa647 label, 635 nm, artefact control for SMM control protein annotation, primary screen (AID 1127); conditions: ConA-A647 binding fluorescence, higher = more signal;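 further: z combines 667 nm emission intensity with signal-to-noise across three replicate slides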
# Sequence of Concanavalin-A (Canavalia ensiformis) (P02866 whole entry, looked up): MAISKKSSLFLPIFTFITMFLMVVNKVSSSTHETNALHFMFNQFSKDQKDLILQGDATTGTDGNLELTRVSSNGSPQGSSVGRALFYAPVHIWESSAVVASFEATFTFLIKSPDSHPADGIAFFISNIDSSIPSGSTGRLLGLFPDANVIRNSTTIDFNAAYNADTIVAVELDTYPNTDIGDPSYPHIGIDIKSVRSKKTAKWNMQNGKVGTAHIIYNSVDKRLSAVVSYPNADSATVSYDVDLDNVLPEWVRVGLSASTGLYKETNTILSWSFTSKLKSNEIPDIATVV
# [9] = compounds binding Alexa647 anti-His antibody – biochemical, small-molecule microarray, 635 nm fluorescence, artefact control for SMM control protein annotation, primary screen (AID 1128); conditions: higher = more signal;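 further: score merges feature fluorescence with signal-to-noise for each printed compound spot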
# [10] = system: Human papillomavirus type 1a E7 protein (residues 1-88); test: HPV1a E7 small-molecule binders, primary screen, biochemical, small-molecule microarray, residues 1-88, 635 nm (AID 1129); conditions: small-molecule microarray binding, fluorescence 635 nm; higher = more signal
# [11] = biological target: Focal adhesion kinase 1 (Homo sapiens) (UniProt Q05397); test: PTK2 protein binding on printed compound slides – biochemical, small-molecule microarray, 635/667 nm fluorescence, BSA, DTT, primary screen (AID 1130); conditions: 635 nm fluorescence, higher = more signal;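 further: composite of spot emission at 667 nm and signal to noise over triplicate slides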
# Sequence of Focal adhesion kinase 1 (Homo sapiens) (Q05397 whole entry, looked up): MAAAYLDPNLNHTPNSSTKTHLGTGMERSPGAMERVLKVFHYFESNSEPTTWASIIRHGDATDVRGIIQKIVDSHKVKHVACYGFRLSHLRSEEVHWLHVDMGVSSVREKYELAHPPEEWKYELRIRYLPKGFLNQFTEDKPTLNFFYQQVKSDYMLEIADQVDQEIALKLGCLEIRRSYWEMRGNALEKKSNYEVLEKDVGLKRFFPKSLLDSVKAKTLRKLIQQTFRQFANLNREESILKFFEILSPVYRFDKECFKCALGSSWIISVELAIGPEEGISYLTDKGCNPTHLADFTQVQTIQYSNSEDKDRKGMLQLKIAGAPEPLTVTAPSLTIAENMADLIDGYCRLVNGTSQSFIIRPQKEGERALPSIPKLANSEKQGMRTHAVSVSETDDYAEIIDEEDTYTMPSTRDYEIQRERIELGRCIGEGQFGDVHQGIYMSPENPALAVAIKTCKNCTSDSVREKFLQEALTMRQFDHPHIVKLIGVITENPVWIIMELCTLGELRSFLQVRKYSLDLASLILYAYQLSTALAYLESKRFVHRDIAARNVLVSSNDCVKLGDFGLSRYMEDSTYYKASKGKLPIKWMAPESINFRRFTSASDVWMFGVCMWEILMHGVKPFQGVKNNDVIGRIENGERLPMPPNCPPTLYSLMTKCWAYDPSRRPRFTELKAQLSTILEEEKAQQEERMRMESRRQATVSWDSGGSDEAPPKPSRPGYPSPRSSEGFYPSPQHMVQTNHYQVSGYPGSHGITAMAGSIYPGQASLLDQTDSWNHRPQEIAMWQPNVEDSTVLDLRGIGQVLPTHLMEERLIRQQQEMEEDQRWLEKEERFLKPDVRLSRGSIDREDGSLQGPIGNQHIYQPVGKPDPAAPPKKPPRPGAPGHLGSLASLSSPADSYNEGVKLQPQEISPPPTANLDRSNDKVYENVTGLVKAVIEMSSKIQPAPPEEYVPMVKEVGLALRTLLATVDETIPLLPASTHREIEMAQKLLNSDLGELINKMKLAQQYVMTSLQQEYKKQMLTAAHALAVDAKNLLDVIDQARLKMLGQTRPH
# [12] = system: Fibrinogen (Alexa647-labelled); test: Alexa647-fibrinogen binding to printed small molecules – biochemical, small-molecule microarray, 635/667 nm fluorescence, artefact control for SMM control-protein annotation, profiling panel (AID 1131); conditions: fibrinogen-A647 binding fluorescence, higher = more signal;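 further: z-score merges 667 nm fluorescence with per-spot signal-to-noise over triplicate slides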
# [13] = biological target: Follistatin (Homo sapiens) (UniProt P19883); test: FST protein binding to printed compounds – biochemical, small-molecule microarray, 635/667 nm fluorescence, primary screen (AID 1132); conditions: 635 nm fluorescence, higher = more signal
# Sequence of Follistatin (Homo sapiens) (P19883 whole entry, looked up): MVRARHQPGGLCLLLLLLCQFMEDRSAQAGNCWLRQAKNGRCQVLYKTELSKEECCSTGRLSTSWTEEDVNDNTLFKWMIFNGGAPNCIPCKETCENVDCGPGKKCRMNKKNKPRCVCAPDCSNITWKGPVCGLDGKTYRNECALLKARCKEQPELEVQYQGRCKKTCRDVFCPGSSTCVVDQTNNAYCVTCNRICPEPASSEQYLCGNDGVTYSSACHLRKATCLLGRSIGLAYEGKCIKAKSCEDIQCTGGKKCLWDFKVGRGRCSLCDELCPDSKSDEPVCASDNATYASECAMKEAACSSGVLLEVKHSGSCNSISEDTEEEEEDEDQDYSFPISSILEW
# [14] = biological target: Fibroblast growth factor 2 (Homo sapiens) (UniProt P09038); test: basic fibroblast growth factor binding to printed compounds – biochemical, small-molecule microarray, 635/667 nm fluorescence, primary screen (AID 1133); conditions: FGF2, fluorescence 635/667, higher = more signal
# Sequence of Fibroblast growth factor 2 (Homo sapiens) (P09038 whole entry, looked up): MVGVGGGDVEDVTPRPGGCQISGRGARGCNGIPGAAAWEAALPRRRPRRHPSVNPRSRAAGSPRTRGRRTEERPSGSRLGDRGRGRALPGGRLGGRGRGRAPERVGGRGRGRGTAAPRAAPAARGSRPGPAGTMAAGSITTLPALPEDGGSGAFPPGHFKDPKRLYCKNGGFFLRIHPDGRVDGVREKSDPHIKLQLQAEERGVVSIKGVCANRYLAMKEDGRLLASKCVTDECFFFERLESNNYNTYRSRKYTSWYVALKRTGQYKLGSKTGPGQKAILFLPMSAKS
# [15] = JC-1 mitochondrial potential readout, lung cancer cells – cell-based, A549, JC-1 fluorescence, basal, 24 h, 100 nL, profiling panel (AID 1138); conditions: higher = more signal;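 further: A549 lung adenocarcinoma cells under basal conditions with no added stimulus; test concentration not given here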
# Lefty1 = Lefty1 protein binding to printed compounds – biochemical, small-molecule microarray, 635/667 nm fluorescence, primary screen (AID 1139); conditions: fluorescence 635/667, higher = more signal
# [16] = system: wheat germ agglutinin (Triticum aestivum), Alexa647-labelled; test: Alexa647-WGA lectin binding to printed small molecules – biochemical, small-molecule microarray, 635/667 nm fluorescence, artefact control for SMM control-protein annotation, profiling panel (AID 1140); conditions: WGA-A647 binding, 635 nm fluorescence, higher = more signal;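 further: score merges 667 nm feature emission with signal to noise over triplicate slides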
# [17] = biological target: Luciferin 4-monooxygenase (Photinus pyralis) (UniProt P08659); test: inhibition of purified Photinus pyralis luciferase – biochemical, luminescence, purified enzyme, 2006 set, primary screen (AID 1141); conditions: purified firefly luciferase, SteadyGlo luminescence, 30 min; higher = more signal, called active from +8 up or from −8 down;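 further: cell-free assay with purified firefly luciferase at 100 ng per well in PBS; test concentration not given here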
# Sequence of Luciferin 4-monooxygenase (Photinus pyralis) (P08659 whole entry, looked up): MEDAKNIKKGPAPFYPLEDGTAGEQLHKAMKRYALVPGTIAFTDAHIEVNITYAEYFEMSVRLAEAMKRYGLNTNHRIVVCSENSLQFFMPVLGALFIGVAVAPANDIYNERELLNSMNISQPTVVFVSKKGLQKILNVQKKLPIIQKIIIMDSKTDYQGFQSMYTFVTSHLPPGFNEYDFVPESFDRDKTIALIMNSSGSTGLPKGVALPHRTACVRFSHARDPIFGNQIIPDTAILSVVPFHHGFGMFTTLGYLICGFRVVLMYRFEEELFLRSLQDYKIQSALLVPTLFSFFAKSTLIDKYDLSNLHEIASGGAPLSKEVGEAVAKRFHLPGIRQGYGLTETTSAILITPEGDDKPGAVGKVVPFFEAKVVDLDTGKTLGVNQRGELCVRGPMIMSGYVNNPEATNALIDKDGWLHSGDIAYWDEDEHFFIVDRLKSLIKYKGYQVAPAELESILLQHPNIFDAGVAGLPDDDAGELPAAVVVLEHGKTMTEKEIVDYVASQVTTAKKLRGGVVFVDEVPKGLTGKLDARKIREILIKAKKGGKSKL
Structure (SMILES),composite z-score (Albumin (Bos taurus)),composite Z-score [1],composite z-score [2],composite z-score [3],composite z-score [4],composite z-score [5],composite z-score [6],composite z-score (Sam68 (KHDRBS1)),composite z-score [7],composite z-score [8],composite z-score [9],composite z-score [10],composite z-score [11],composite z-score [12],composite z-score [13],composite z-score [14],z-score [15],composite z-score (Lefty1),composite z-score [16],z-score [17]
CO[C@H]1COC(=O)[C@@H](Cc2ccccc2)NC(=O)[C@@H](C)COC(=O)CC=C[C@@H]1C,-1.03,-0.179 (inactive),-0.095,-0.14,-0.498,-0.875,-0.422,-0.0602,1.24,-0.773,-0.28,-0.0865,-0.112,-0.277,1.24,1.01,1.3,1.01,-0.744,-1.16 (inactive)
C[N+](C)(C)CCCCNC(=O)[C@H]1C[C@H]2C(=O)NCC(=O)N2[C@H]1c1cccc(OCCO)c1,-1.39,1.49 (inactive),0.147,-0.112,0.454,0.961,0.258,1.05,1.45,1.12,2.81,0.279,-0.0181,-0.0364,1.49,1.9,-0.776,1.71,0.399,-0.162 (inactive)
CCCC/C=C/[C@H]([C@@H](O)Cc1ccccc1)N(CC#Cc1ccccc1)Cc1ccccc1Br,-0.861,0.911 (inactive),-0.346,-0.171,-0.382,0.0748,0.006,-0.61,-1.64,-0.89,0.0428,-0.462,-0.219,-0.986,-1.59,-1.37,1.03,-1.84,-0.788,-1.12 (inactive)
